Assay results from PubChem BioAssay.
The source made the active and inactive calls.

Key:
[1] = binders of probe aFSTL3 on microarray, primary screen, stem cell growth factor project, biochemical, small-molecule microarray, fluorescence 635/667 (AID 1064); settings: higher = more signal;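 further: measures binding of the biotinylated anti-FSTL3 antibody to printed compounds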
[2] = binders from COS7 lysate, DM2A8 probe, primary screen, torsin A project, cell lysate, small-molecule microarray, fluorescence 635/667 (AID 1065); settings: higher = more signal, COS7 lysate expressing mutant human TOR1A
[3] = binders of probe aFGF2 on microarray, primary screen, stem cell growth factor project, biochemical, small-molecule microarray, fluorescence 635/667 (AID 1067); settings: higher = more signal;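 further: measures binding of biotinylated aFGF2 protein to printed compounds on slides; z-score merges feature fluorescence and signal-to-noise across triplicate slides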
[4] = binders of probe aFGF10 on microarray, primary screen, stem cell growth factor project, biochemical, small-molecule microarray, fluorescence 635/667 (AID 1071); settings: higher = more signal;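 further: score merges 667 nm spot intensity and signal to noise from triplicate slides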
[5] = target: Neurogenic locus notch homolog protein 2 (Homo sapiens) (UniProt Q04721); experiment: Notch2 binders on small-molecule microarrays, primary screen, biochemical, small-molecule microarray, 635 nm fluorescence, stem cell growth factors (AID 1073); settings: Notch2 binding, higher = more signal
[6] = target: Pro-neuregulin-1, membrane-bound isoform (Homo sapiens) (UniProt Q02297); experiment: NRG1 binders on small-molecule microarrays, primary screen, psychiatric disease protein project, biochemical, small-molecule microarray, fluorescence 635/667 (AID 1075); settings: NRG1 binding, 635 nm fluorescence, higher = more signal;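 further: score combines 667 nm spot fluorescence with signal to noise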
[7] = test system: Neuregulin-1 EGF-like domain; experiment: binders of neuregulin-1 EGF-like domain, primary screen, biochemical, small-molecule microarray, 635 nm fluorescence (AID 1081); settings: small-molecule microarray binding, higher = more signal;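 further: binding of the protein to compounds printed on small-molecule microarray slides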
[8] = FRG1 promoter luciferase signal modulators, primary screen, FRG1 inhibition for FSHD, cell-based, C2C12 myotubes, firefly/Renilla luciferase, luminescence (AID 1084); settings: higher = more signal, called active from +8 up or from −8 down
[9] = binders of probe aFST on microarray, primary screen, stem cell growth factor project, biochemical, small-molecule microarray, fluorescence 635/667 (AID 1086); settings: higher = more signal;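 further: score merges 667 nm fluorescence with signal-to-noise of each printed compound spot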
[10] = binders of probe aHhip on microarray, primary screen, stem cell growth factor project, biochemical, small-molecule microarray, fluorescence 635/667 (AID 1087); settings: higher = more signal;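 further: score merges spot fluorescence at 667nm with spot signal to noise ratio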
[11] = test system: PRMT1 (protein arginine N-methyltransferase 1); experiment: PRMT1 binders on small-molecule microarrays, primary screen, biochemical, small-molecule microarray, 635 nm fluorescence (AID 1088); settings: small-molecule microarray binding, higher = more signal;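 further: binding of Prmt1 protein to compounds spotted on small-molecule microarray slides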
[12] = yeast growth modulation, basal conditions, primary screen, YJM789 clinical isolate, OD600, 24 h (AID 1089);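 further: growth of clinical yeast isolate S. cerevisiae YJM 789 seeded 1000 cells per well; test concentration not given here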; settings: S. cerevisiae YJM789 growth, higher = more signal, called active from +8 up or from −8 down
[13] = fission yeast growth modulation, primary screen, strain 972, OD600, 24 h, no modulator (AID 1090);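 further: basal condition with compound alone and no growth modifier present; test concentration not given here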; settings: S. pombe 972 growth, higher = more signal, called active from +8 up or from −8 down
[14] = S. cerevisiae growth modulation with rapamycin, primary screen, strain BY4716, OD600, 96 h (AID 1091); settings: higher = more signal, called active from +8 up or from −8 down; further: test concentration not given here
[15] = target: Torsin-1A-interacting protein 2 (Homo sapiens) (UniProt Q8NFQ8); experiment: LULL1 binders on small-molecule microarray, primary screen, cell lysate, human LULL1 lysate, 635/667 nm fluorescence (AID 1092); settings: hLULL1 lysate binding, 635 nm fluorescence, higher = more signal;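 further: probe is lysate of COS7 cells overexpressing human LULL1; score merges per-feature 667 nm fluorescence with signal-to-noise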
[16] = E. coli growth modulation, two-sided OD650, primary screen, E. coli filamentation project, strain DRC41, 24 h (AID 1093); settings: OD650, 24 h, higher = more signal, called active from +8 up or from −8 down;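 further: MC1000 strain lacking acrAB efflux and sulA so SOS filamentation is blocked; test concentration not given here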
[17] = small-molecule microarray binders of probe aLefty2, primary screen, biochemical, biotinylated probe, 635/667 nm fluorescence (AID 1094); settings: higher = more signal;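 further: score merges spot fluorescence near 667 nm with spot signal-to-noise ratio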
[18] = test system: Noggin (protein binding on small-molecule microarray); experiment: Noggin binders on small-molecule microarray, primary screen, biochemical, 635/667 nm fluorescence (AID 1095); settings: 635 nm fluorescence, higher = more signal;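 further: score merges 667 nm feature fluorescence with signal to noise over triplicate slides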
[19] = target: Neurogenic locus notch homolog protein 3 (Homo sapiens) (UniProt Q9UM47); experiment: NOTCH3 binders on small-molecule microarray, primary screen, biochemical, 635/667 nm fluorescence (AID 1096); settings: NOTCH3 binding, 635 nm fluorescence, higher = more signal
[20] = small-molecule microarray binders of probe aEGFR, primary screen, biochemical, biotinylated probe, 635/667 nm fluorescence (AID 1097); settings: higher = more signal;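 further: probe is a biotinylated anti-EGFR antibody binding compounds printed on slides; score combines fluorescence near 667 nm and signal to noise of each spot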

Chain of Torsin-1A-interacting protein 2 (Homo sapiens) (Q8NFQ8 whole entry, looked up): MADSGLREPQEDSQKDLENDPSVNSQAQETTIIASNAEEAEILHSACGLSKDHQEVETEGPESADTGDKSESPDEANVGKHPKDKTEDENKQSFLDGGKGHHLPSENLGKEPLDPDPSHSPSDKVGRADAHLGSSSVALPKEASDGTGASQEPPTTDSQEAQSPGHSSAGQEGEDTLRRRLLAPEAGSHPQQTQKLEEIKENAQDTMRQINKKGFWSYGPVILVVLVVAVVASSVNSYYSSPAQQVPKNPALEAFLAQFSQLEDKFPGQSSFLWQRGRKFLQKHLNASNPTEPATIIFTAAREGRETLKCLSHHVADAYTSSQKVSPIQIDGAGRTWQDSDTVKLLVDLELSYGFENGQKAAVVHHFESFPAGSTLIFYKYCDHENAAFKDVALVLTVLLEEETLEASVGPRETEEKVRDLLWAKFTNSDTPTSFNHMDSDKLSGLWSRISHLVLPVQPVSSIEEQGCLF
Chain of Neurogenic locus notch homolog protein 3 (Homo sapiens) (Q9UM47 whole entry, looked up): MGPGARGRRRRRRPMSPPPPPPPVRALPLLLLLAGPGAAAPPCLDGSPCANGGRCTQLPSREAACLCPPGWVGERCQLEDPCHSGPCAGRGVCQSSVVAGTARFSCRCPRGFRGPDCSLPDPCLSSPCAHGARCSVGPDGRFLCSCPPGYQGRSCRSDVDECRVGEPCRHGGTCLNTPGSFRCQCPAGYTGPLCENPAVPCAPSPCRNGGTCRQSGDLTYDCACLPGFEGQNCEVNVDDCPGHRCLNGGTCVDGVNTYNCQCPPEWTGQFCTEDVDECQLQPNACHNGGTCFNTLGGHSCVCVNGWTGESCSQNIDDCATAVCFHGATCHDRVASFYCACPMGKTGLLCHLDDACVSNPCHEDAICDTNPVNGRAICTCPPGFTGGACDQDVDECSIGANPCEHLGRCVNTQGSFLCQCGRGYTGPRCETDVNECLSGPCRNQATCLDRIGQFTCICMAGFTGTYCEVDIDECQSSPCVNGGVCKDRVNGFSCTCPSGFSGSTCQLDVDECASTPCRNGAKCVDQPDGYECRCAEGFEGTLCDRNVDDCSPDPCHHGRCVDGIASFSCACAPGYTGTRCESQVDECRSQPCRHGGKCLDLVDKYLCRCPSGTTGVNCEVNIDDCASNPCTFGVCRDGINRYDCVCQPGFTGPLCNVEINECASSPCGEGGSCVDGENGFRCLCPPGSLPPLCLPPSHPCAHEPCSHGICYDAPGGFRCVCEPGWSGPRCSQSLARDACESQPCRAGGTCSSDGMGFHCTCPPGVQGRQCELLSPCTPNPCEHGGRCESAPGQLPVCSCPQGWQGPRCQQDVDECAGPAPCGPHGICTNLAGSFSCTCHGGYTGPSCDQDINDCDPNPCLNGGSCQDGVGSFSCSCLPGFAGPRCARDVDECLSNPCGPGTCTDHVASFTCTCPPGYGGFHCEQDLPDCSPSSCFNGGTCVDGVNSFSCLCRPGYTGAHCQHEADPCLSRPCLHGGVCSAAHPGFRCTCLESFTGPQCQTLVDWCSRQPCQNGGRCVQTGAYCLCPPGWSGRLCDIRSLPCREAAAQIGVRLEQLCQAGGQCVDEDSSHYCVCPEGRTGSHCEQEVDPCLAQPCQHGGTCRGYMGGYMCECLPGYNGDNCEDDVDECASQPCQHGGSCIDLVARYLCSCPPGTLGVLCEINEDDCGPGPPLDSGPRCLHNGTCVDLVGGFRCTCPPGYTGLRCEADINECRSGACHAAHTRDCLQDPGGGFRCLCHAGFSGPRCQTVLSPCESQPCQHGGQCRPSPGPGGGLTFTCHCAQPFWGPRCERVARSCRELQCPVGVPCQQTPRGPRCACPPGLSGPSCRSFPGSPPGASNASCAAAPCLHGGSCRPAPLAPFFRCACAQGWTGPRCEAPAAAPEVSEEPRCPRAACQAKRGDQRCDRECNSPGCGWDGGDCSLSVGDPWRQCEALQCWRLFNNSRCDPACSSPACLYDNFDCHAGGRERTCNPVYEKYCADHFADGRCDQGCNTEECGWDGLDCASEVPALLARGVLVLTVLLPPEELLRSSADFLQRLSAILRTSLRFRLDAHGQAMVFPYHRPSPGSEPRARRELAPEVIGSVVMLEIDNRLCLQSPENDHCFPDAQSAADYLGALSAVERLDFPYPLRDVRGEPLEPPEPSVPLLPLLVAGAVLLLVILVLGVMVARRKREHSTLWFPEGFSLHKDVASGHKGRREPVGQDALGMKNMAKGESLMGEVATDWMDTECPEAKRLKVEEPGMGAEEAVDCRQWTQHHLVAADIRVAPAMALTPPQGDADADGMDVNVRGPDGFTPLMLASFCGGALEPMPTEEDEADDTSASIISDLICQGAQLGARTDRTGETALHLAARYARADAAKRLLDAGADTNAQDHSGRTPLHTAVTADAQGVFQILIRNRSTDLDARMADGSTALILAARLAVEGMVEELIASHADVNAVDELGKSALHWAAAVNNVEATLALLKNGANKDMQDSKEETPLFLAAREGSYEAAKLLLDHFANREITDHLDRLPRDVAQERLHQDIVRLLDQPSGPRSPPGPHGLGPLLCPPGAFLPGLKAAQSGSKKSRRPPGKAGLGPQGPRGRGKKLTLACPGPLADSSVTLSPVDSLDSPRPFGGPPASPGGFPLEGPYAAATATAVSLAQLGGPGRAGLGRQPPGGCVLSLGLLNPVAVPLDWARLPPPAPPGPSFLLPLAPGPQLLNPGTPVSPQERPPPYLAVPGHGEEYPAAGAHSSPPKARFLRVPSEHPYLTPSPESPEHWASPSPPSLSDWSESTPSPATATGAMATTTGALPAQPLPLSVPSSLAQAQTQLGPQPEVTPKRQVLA
Chain of Pro-neuregulin-1, membrane-bound isoform (Homo sapiens) (Q02297 whole entry, looked up, the tested form may be a part, canonical isoform): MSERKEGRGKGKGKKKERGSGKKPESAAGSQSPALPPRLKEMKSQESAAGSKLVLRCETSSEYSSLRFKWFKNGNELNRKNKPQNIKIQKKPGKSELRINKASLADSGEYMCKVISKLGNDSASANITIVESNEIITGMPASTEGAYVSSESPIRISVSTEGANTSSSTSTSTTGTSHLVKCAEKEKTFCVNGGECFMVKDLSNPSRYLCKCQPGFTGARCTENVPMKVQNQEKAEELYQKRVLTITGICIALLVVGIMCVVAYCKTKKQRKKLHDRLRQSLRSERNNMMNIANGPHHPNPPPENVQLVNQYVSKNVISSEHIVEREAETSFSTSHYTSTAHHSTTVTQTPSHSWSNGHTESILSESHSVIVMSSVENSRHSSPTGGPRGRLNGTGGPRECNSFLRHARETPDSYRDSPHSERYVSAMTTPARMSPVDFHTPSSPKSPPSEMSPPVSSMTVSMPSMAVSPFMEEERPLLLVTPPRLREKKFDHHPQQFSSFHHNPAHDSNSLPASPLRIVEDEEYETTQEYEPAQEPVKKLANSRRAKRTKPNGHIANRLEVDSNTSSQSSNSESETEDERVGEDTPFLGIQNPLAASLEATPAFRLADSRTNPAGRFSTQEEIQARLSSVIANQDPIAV

Compound	composite z-score [1]	composite z-score [2]	composite z-score [3]	composite z-score [4]	composite z-score [5]	composite z-score [6]	composite z-score [7]	z-score [8]	composite z-score [9]	composite z-score [10]	composite z-score [11]	z-score [12]	z-score [13]	z-score [14]	composite z-score [15]	z-score [16]	composite z-score [17]	composite z-score [18]	composite z-score [19]	composite z-score [20]
COCCOC(=O)N1C(=O)[C@@]2(c3cc(C#CC4=CCCCC4)ccc31)[C@H](C(N)=O)[C@H]1C(=O)O[C@H](c3ccccc3)[C@H](c3ccccc3)N1[C@@H]2c1ccccc1OCCO	0.193	0.33	-0.0105	0.999	1.07	1.47	1.34	-0.343 (inactive)	0.306	0.388	1.54	0.908 (inactive)	0.0645 (inactive)	1.99 (inactive)	2.75	-0.0839 (inactive)	-0.0028	0.551	1.11	-0.0056
CN(C)C(=O)[C@]1(CCS(=O)(=O)c2ccccc2)N=C(c2ccc(OCCCO)cc2)O[C@@H]1c1ccccc1N=[N+]=[N-]	0.169	1.13	0.15	1.16	1.59	1.27	1.4	2.79 (inactive)	1.84	0.155	1.53	0.154 (inactive)	-0.327 (inactive)	1.69 (inactive)	3.78	0.0837 (inactive)	0.429	1.42	1.05	0.204
COCCOC(=O)N1C(=O)[C@@]2(c3cc(C#CC4(O)CCCCCC4)ccc31)[C@H](c1ccc(O)cc1)N1[C@H](c3ccccc3)[C@H](c3ccccc3)OC(=O)[C@H]1[C@@H]2C(=O)NC[C@H](O)c1ccccc1	-0.116	0.556	-0.126	0.666	1.29	0.463	1.02	0.69 (inactive)	0.538	0.176	1.55	0.0316 (inactive)	-0.312 (inactive)	0.939 (inactive)	1.18	-0.639 (inactive)	0.332	1.78	1.06	0.22
O=C1OCC=C[C@H]2OC34C=CCN(c5ccc(Cl)cc5)C(=O)[C@H]3N(CCO)C(=O)[C@@H]4[C@@H]12 (stereo not given in full)	0.601	-0.515	-0.147	-0.0609	-1.09	-0.0774	1.04	0.782 (inactive)	-0.915	-0.137	0.197	-0.23 (inactive)	-0.846 (inactive)	0.0595 (inactive)	2.87	-0.297 (inactive)	-0.286	-2.04	-0.368	-0.321
[N-]=[N+]=NCc1ccccc1C[C@@]1(C(=O)N2CCOCC2)N=C(c2ccc(OCCCO)cc2)O[C@@H]1c1ccccc1	0.458	0.572	0.0654	1	1.44	1.79	1.1	-4.48 (inactive)	0.705	0.0749	1.42	-1.11 (inactive)	-1.72 (inactive)	33 (active)	3.33	0.386 (inactive)	0.349	-0.519	0.553	0.801
COC(=O)[C@@]1(Cc2ccc(OC)cc2)[C@H]2c3cc(C(=O)N(C)C)n(CCO)c3C[C@H]2CN1C(=O)c1ccccc1	0.494	2.56	0.152	-0.359	0.993	2.13	-0.139	1.63 (inactive)	0.871	0.0365	-1.15	-0.809 (inactive)	0.142 (inactive)	-0.14 (inactive)	1.96	-0.285 (inactive)	0.333	-1.13	-0.175	-0.0521
C=CCN1Cc2ccccc2[C@H]2OC(c3ccc(OCCCO)cc3)=N[C@@]2(CC=C)C1=O	0.451	0.169	0.0188	-0.177	1.12	1.44	1.42	-2.18 (inactive)	0.633	0.0401	1.53	-3.05 (inactive)	-7.01 (inactive)	-0.397 (inactive)	3.21	0.763 (inactive)	0.185	1.55	0.979	0.168
C=CCC(OC(C)=O)[C@@H]1[C@@H](N(Cc2cccc3ccccc23)C(=O)c2cccc3ccccc23)c2cc(OCCCO)ccc2N1C(=O)c1ccc(-c2ccccc2)cc1 (stereo not given in full)	-0.0699	0.103	-0.105	0.0552	-0.603	0.523	-0.825	-1.66 (inactive)	0.234	0.607	0.159	-0.551 (inactive)	0.169 (inactive)	-0.725 (inactive)	0.465	-0.61 (inactive)	-0.027	0.163	-0.287	-0.0104
CC(C)C[C@@H]1NC(=O)[C@@H]2C[C@H](C(=O)NCCCCN(C)C)[C@H](c3cccc(OCCO)c3)N2C1=O	0.0116	1.47	-0.143	-0.242	-0.416	0.204	1.19	6.17 (inactive)	-0.612	-0.192	0.751	-1.01 (inactive)	0.162 (inactive)	-1.01 (inactive)	2.85	0.659 (inactive)	-0.0258	0.592	-0.087	-0.183
CCOC(=O)c1ccc(NC(=O)O[C@H]2[C@H](OC(=O)Nc3ccc4c(c3)OCO4)[C@@H](OC(=O)Nc3ccc4c(c3)OCO4)[C@@H](OC)O[C@@H]2CO)cc1	-0.0691	0.816	0.0121	1.03	1.39	1.74	1.35	6.39 (inactive)	0.474	-0.318	1.53	1.38 (inactive)	2.29 (inactive)	7.12 (inactive)	3.27	1.15 (inactive)	0.119	1.07	1	0.0815
